Our source for the log2 fold change values is the supplement of paper PMC10849652.

Targets with a hit are over-represented here; the source holds about 7,900 in all. About 0.6% of all pairs of compound and target were hits. Values without a mark were called inactive.

UniProt Q13153, sequence (Q13153 whole entry, looked up): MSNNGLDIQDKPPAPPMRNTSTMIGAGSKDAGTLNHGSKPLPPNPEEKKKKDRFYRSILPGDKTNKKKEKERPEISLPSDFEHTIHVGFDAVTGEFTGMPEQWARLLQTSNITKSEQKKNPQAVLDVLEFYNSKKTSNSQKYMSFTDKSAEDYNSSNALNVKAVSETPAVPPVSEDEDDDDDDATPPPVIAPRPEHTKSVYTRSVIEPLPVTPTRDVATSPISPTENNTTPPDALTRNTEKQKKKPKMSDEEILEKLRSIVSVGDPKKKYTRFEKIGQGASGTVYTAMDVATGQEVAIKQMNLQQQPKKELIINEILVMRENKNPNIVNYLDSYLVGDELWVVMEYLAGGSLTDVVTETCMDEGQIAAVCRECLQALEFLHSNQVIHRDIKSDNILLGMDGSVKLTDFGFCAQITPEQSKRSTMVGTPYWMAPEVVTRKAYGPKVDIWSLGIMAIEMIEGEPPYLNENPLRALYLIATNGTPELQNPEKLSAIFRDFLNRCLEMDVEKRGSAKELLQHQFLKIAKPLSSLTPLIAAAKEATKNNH
UniProt Q9NXX6, sequence (Q9NXX6 whole entry, looked up): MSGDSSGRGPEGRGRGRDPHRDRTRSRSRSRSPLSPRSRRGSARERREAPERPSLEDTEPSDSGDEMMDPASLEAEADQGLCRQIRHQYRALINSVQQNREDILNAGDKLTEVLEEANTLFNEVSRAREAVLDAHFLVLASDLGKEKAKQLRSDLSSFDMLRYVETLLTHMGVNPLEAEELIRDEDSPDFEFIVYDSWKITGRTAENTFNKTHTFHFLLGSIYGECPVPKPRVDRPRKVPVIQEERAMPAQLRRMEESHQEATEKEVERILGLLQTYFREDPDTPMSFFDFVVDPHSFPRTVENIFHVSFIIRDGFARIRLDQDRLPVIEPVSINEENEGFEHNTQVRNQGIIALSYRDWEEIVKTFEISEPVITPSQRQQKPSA
UniProt Q15003, sequence (Q15003 whole entry, looked up): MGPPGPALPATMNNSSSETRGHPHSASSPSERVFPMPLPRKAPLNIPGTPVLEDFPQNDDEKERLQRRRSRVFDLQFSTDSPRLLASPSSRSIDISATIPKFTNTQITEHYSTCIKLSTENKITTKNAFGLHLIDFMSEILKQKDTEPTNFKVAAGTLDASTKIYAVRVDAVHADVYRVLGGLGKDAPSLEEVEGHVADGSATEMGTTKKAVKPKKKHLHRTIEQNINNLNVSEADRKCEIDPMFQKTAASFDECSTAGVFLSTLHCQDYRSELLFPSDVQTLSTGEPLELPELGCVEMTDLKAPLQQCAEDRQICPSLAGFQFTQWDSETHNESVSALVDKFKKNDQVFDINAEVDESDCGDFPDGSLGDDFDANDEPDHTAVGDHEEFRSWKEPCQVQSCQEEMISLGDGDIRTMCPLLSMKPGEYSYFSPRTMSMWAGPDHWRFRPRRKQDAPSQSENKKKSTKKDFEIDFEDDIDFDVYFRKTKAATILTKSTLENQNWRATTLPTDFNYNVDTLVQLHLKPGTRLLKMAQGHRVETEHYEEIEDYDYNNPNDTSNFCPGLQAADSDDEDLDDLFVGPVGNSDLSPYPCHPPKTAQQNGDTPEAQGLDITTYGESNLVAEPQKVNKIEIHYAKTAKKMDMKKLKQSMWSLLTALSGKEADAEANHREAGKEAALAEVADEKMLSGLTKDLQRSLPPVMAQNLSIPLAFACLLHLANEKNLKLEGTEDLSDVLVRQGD
UniProt Q9HCE1, sequence (Q9HCE1 whole entry, looked up): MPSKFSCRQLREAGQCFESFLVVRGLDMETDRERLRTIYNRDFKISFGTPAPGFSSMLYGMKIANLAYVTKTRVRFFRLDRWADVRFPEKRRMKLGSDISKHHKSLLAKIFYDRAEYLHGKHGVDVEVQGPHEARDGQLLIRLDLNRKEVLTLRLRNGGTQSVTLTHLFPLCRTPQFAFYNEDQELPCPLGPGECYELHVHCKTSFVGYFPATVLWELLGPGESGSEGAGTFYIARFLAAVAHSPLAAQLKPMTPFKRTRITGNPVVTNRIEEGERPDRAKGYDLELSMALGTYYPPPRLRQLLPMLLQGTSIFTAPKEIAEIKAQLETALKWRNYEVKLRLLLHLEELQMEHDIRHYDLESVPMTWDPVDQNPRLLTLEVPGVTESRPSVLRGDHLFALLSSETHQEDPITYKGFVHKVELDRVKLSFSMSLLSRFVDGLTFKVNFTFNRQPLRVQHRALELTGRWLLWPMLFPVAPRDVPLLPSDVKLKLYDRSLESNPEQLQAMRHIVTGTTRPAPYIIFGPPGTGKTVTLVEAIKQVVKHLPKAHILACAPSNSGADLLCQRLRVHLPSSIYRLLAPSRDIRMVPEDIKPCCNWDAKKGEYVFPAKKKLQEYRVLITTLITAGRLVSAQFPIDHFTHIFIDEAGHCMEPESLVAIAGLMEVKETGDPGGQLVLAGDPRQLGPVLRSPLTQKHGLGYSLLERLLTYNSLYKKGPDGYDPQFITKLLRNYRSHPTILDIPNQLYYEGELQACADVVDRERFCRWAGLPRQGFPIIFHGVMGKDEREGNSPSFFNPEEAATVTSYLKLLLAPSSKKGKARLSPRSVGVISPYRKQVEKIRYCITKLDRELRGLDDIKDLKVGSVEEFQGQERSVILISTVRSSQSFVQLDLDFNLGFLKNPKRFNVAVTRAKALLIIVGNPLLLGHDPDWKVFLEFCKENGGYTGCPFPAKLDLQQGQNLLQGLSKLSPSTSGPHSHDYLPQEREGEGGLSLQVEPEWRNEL
UniProt Q9UI09, sequence (Q9UI09 whole entry, looked up): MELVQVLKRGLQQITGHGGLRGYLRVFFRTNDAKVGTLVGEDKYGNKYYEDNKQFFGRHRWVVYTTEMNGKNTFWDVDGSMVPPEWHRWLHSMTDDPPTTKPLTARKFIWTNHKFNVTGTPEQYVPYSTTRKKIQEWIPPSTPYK
UniProt Q01804, sequence (Q01804 whole entry, looked up): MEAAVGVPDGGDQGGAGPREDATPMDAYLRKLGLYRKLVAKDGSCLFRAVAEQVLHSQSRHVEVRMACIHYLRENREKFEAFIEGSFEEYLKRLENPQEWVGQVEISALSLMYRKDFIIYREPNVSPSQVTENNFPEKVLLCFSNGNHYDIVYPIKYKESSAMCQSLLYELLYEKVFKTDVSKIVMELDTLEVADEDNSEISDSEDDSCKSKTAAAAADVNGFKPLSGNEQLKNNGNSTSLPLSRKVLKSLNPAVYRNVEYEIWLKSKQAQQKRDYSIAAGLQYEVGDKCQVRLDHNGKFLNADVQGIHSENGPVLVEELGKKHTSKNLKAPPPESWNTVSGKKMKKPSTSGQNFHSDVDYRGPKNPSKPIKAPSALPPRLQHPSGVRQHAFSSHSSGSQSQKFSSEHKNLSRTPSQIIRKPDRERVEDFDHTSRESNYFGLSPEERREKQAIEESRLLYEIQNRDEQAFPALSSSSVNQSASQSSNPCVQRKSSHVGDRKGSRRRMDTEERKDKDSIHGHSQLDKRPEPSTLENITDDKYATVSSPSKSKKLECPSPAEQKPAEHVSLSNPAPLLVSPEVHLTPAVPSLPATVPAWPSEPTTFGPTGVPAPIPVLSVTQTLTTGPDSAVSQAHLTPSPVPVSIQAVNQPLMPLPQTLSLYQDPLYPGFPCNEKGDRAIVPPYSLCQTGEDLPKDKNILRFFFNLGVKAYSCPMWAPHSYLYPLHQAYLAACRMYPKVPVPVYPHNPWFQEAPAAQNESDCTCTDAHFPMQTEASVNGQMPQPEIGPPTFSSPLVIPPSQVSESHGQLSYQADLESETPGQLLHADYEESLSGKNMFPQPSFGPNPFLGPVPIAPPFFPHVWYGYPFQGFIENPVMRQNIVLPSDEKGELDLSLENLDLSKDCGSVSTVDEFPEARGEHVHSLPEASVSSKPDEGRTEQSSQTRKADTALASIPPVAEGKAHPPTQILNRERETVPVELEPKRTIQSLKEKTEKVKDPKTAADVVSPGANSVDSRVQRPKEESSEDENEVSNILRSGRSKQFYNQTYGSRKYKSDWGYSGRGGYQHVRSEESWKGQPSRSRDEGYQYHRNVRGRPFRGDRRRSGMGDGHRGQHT
UniProt Q8N573, sequence (Q8N573 whole entry, looked up): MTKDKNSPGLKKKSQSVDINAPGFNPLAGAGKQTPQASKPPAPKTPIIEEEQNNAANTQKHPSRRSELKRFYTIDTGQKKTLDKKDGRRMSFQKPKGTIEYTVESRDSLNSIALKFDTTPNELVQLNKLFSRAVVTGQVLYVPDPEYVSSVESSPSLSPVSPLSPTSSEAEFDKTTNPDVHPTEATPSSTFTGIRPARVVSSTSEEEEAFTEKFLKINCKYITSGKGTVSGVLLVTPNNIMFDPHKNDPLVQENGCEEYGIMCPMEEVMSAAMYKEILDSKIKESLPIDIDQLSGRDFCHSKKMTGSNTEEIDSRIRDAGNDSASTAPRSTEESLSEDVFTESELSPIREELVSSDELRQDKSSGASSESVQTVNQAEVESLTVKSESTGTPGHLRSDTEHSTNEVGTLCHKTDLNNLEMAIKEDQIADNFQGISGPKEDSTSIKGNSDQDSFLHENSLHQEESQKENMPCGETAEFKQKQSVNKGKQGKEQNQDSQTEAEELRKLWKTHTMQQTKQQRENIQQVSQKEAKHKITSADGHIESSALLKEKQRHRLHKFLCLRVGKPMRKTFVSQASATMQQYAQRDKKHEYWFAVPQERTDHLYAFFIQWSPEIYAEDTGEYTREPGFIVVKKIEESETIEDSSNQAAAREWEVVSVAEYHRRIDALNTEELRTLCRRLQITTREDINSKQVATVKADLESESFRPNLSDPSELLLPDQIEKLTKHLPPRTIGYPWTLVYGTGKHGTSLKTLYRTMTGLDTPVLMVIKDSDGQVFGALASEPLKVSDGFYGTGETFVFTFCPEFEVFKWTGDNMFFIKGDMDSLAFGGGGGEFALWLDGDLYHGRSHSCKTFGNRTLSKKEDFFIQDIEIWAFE
UniProt O00217, sequence (O00217 whole entry, looked up): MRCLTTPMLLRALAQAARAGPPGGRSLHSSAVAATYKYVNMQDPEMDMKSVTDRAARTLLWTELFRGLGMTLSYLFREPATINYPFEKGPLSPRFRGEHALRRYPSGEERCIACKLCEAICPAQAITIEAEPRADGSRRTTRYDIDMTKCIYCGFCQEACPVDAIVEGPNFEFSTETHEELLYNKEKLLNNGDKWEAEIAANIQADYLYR

Compound in this experiment: CCN(CC)Cc1ccc2cc(COC(=O)Nc3ccc(C(=O)NO)cc3)ccc2c1 [givinostat]
Briefly: log2 fold change, soluble protein after heating vs DMSO (PISA); higher = thermal stabilisation; K562 cells, 10 uM, 30 min; active = over 0.2 and 3.5 SD of the protein, either way, in both replicates (recomputed). A digest of the protocol: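 Values are thermal stability changes relative to control samples and are taken from duplicates. They are stated as log2 fold changes. Before quantification by TMTpro 16plex LC-MS/MS with equalised channel sums, K562 cells at 2×10^6 cells/mL were treated with 10 μM compound for 30 min, heated in aliquots for 3 min across 48°C-58°C, pooled, extracted in PBS with 0.5% NP-40 at 4°C, and centrifuged at 21,000xg for 90 min to give the soluble supernatant.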
On to NUDT21 (UniProt O43809), for which the log2 fold change is -0.033. For the target NUCKS1 (UniProt Q9H1E3), the log2 fold change was -0.004. As to NUDT1 (UniProt P36639), the log2 fold change was -0.042.

On to MRPS2 (UniProt Q9Y399), for which the log2 fold change is -0.044. NDUFA12 (UniProt Q9UI09): the log2 fold change was 0.114.

For the target OGFR (UniProt Q9NZT2), the log2 fold change is -0.02.

As for NIBAN1 (UniProt Q9BZQ8), the log2 fold change is 0.05. Turning to NSMCE4A (UniProt Q9NXX6), the log2 fold change was -0.072.

As for MUL1 (UniProt Q969V5), the log2 fold change was 0.005.

For NDUFS7 (UniProt O75251), the log2 fold change was 0.113. For the target OTULIN (UniProt Q96BN8), the log2 fold change was 0.039.

As for MOV10 (UniProt Q9HCE1), the log2 fold change is -0.006.

With NCAPH (UniProt Q15003), the log2 fold change is 0.238.

On to NOP56 (UniProt O00567), for which the log2 fold change was 0.096.

Consider OTUD4 (UniProt Q01804), for which the log2 fold change is 0.05.

With NA, A0A096LPI6, the log2 fold change is -0.055. The figure for MSH6 (UniProt P52701) is 0.35; for NCAPD2 (UniProt Q15021) it is 0.077. Regarding NCOA7 (UniProt Q8NI08), the log2 fold change is 0.045. Take NDUFA6 (UniProt P56556): the log2 fold change was 0.047. Turning to NME7 (UniProt Q9Y5B8), the log2 fold change was -0.202. Regarding NFATC2IP (UniProt Q8NCF5), the log2 fold change is 0.088. As to MMS19 isoform 8 (UniProt Q96T76), the log2 fold change is -0.061. The result for NMT2 (UniProt O60551) reads -0.233; that for MRPS12 (UniProt O15235), 0.077; that for MRPS31 (UniProt Q92665), 0.009. Regarding NMD3 (UniProt Q96D46), the log2 fold change was -0.024.

On to NAP1L1 (UniProt P55209), for which the log2 fold change was -0.08. With NACC1 (UniProt Q96RE7), the log2 fold change was 0.208. On to NCK1 (UniProt P16333), for which the log2 fold change was 0.211. As for OXR1 (UniProt Q8N573), the log2 fold change is 0.012. The figure for MIS12 (UniProt Q9H081) is 0.102; for NDUFS8 (UniProt O00217) it is -0.014; for PAK1 isoform 2 (UniProt Q13153) it is -0.054.

Turning to NFATC3 (UniProt Q12968), the log2 fold change is 0.088. On to NOP2 isoform 4 (UniProt P46087), for which the log2 fold change was 0.178. Consider NUP98 (UniProt P52948), for which the log2 fold change is 0.081. The figure for OXSM (UniProt Q9NWU1) is -0.234 (active); for NBN (UniProt O60934) it is 0.054.
